Laboratory results: ChEMBL document CHEMBL3988442, “University of Dundee, Small-Polar-MMV Screening Library” (2021)
For some assays here: Entries with a potency or affinity are not part of this list.

What was measured:
Set-up in all cases: scale not given: direction of the effect not stated beside the values
[1] = biological target: Protein translocase subunit SecA (Escherichia coli (strain K12)) (UniProt P10408); assay: Assay to Identify E. coli SecA ATPase Inhibitors; assay type: functional; details: 30 µM
Protein translocase subunit SecA (Escherichia coli (strain K12)), sequence (P10408 whole entry): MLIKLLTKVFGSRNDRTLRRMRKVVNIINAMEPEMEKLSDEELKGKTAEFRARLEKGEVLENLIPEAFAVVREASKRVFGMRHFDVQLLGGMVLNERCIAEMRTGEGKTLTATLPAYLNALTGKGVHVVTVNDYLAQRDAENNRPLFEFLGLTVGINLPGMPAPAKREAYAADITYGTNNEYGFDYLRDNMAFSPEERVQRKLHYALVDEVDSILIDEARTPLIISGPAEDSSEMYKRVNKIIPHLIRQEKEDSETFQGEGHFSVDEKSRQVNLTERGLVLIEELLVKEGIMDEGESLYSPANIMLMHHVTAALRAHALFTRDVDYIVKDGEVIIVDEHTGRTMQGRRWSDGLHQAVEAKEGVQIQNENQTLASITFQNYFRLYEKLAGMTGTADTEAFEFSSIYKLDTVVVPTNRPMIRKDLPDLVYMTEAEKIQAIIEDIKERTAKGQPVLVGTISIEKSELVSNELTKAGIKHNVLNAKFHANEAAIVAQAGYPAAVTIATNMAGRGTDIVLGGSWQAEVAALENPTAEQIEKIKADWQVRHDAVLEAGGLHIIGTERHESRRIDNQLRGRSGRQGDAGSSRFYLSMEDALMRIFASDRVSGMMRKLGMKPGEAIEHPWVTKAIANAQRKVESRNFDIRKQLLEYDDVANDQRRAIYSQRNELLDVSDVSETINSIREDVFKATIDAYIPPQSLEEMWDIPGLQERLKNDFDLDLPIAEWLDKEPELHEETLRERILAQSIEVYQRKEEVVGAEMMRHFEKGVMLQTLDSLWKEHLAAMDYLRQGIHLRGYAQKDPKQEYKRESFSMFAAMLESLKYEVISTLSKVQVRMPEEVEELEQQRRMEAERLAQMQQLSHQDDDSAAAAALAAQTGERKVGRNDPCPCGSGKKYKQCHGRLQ

[2] = biological target: T1, Ubiquitin-activating enzyme e1, putative (Leishmania donovani (strain BPK282A1)) (UniProt E9BSI1); assay: Leishmania donovani Ubiquitin Activating Enzyme (LdE1); assay type: functional; details: 30 µM
T1 sequence (whole entry): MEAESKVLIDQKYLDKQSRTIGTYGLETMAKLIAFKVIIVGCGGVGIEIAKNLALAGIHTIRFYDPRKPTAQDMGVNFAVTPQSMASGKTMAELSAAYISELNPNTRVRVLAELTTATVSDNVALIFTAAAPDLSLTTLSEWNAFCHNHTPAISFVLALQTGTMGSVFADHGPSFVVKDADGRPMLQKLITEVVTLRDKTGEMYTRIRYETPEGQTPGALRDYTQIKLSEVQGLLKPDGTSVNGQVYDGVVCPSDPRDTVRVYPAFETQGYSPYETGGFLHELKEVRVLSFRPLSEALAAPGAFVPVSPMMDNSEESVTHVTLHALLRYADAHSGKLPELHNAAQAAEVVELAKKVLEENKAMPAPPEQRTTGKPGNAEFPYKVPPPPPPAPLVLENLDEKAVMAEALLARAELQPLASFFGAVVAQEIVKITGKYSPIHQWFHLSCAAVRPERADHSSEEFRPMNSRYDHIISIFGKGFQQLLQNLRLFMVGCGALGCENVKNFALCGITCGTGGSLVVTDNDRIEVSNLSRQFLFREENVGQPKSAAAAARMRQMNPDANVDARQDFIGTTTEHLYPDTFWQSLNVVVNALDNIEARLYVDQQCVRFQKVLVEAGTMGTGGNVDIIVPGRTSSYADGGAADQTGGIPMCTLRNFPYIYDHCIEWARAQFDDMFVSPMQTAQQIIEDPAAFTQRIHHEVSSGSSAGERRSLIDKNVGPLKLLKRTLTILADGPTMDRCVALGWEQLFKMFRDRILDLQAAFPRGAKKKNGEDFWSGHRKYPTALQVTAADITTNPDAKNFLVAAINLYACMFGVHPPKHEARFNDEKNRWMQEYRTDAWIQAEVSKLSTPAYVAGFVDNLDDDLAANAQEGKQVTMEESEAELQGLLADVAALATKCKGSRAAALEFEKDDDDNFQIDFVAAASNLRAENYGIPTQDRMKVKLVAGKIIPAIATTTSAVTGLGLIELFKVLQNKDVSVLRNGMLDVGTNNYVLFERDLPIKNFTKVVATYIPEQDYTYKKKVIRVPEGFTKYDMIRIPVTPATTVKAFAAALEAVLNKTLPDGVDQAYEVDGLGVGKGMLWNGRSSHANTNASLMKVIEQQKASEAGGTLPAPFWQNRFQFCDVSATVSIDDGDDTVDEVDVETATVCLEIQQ

[3] = biological target: T2, Aspartate--tRNA(Asp/Asn) ligase (Mycobacterium tuberculosis (strain ATCC 25618 / H37Rv)) (UniProt P9WFW3); assay: Assay for Asp RNA synthetase-1 from Mycobacterium tuberculosis; assay type: functional; details: 30 µM; also: in the data most compounds retested in dose-response had high values
T2 sequence (whole entry): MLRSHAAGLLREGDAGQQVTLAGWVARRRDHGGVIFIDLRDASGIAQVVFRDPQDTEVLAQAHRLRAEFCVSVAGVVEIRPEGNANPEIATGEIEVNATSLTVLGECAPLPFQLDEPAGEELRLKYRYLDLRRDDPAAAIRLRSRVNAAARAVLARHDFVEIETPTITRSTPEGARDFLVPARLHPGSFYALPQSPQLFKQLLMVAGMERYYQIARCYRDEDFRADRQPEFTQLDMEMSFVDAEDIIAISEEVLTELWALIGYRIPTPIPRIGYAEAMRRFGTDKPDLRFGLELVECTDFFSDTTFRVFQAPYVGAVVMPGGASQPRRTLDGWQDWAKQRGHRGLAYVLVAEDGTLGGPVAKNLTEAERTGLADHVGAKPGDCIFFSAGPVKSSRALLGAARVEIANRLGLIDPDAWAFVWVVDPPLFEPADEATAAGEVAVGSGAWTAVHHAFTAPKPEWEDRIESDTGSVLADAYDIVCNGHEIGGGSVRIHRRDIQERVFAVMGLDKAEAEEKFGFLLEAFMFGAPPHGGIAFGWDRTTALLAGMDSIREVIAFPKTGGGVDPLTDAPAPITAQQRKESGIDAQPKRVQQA

[4] = biological target: AMP-activated protein kinase, AMPK (Homo sapiens) (UniProt P54646+O43741+P54619+Q9UGJ0+Q9Y478+Q13131+Q9UGI9); assay: AMP-dependent Kinase enzyme assay. An in vitro enzyme assay that detects ADP turnover that is directly proportional to AMPK activity. This uses naive AMPK that is activated during the assay with MK-8722; assay type: functional; details: 30 µM
[5] = biological target: Sialic acid-binding Ig-like lectin 9 (Homo sapiens) (UniProt Q9Y336); assay: Hs-Siglec9 ALPHAscreen SOP 20170721; details: 10 µM
Sialic acid-binding Ig-like lectin 9 (Homo sapiens), sequence (Q9Y336 whole entry): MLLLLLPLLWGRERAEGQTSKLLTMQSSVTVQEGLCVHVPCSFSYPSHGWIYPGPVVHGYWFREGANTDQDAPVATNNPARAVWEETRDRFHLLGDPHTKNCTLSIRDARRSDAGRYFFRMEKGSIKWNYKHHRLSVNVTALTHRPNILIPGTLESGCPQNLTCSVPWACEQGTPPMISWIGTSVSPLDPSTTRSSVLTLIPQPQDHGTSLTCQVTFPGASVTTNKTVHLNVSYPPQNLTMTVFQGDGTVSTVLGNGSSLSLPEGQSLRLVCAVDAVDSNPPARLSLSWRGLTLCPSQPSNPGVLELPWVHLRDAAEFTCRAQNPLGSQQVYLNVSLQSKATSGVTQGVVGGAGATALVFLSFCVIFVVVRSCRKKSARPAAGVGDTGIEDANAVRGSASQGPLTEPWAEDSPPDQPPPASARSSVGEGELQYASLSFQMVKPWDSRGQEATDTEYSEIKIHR

Trypanosoma cruzi = assay: Trypanosoma cruzi phosphomannomutase and mannose-1-phosphate guanylyltransferase assay; assay type: functional; details: 10 µM
[6] = biological target: T3, Arginase-2, mitochondrial (Homo sapiens) (UniProt P78540); assay: in vitro enzyme assay to detect the production of urea directly proportional to the activity of Arginase II; assay type: functional; details: 33.3 µM; also: in the data most compounds retested in dose-response had high values
T3 sequence (whole entry): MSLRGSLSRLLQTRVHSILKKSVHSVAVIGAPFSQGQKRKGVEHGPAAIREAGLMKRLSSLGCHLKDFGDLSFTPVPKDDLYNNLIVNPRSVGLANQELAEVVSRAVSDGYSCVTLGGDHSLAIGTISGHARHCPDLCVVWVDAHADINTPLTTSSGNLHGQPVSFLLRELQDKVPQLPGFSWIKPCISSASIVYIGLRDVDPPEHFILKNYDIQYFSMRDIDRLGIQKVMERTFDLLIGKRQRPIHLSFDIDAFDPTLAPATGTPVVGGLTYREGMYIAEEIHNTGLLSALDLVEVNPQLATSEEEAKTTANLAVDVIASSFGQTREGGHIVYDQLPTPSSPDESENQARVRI

[7] = biological target: T4, Proteasome subunit beta (Trypanosoma cruzi) (UniProt O96673); assay: Trypanosoma cruzi proteasome chymotrypsin-like activity (TcProtChymo) assay.; also: in the data most compounds retested in dose-response had high values; assay type: functional; details: 9.37 µM
T4 sequence (whole entry): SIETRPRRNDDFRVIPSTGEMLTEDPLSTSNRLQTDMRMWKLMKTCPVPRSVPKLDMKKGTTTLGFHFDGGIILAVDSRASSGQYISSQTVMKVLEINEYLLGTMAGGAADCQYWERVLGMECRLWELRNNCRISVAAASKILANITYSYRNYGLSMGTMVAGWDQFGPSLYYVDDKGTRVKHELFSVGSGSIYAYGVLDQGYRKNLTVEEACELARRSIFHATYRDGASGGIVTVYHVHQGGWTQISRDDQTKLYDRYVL

Homo sapiens = organism: Homo sapiens; assay: To identify inhibition of the IFN signalling (Jak-Stat) pathway via expression of an eGFP reporter gene under the control of an IFN-stimulated response element (ISRE) containing MxA promoter.; assay type: functional; details: 30 µM
[8] = biological target: Shiga toxin 2 (Escherichia coli O157:H7) (UniProt P09385+P09386); assay: E. coli 0.157:H7 Shiga Toxin SOP - stx2 screening assay; assay type: functional; details: 30 µM
[9] = biological target: T5, Tyrosyl-tRNA synthetase, putative (Trypanosoma cruzi (strain CL Brener)) (UniProt Q4DSP6); assay: Trypanosoma cruzi tyrosyl tRNA synthetase (TcYRS) _High Tyrosine SOP; assay type: functional; details: 30 µM; also: in the data most compounds retested in dose-response had high values
T5 sequence (whole entry): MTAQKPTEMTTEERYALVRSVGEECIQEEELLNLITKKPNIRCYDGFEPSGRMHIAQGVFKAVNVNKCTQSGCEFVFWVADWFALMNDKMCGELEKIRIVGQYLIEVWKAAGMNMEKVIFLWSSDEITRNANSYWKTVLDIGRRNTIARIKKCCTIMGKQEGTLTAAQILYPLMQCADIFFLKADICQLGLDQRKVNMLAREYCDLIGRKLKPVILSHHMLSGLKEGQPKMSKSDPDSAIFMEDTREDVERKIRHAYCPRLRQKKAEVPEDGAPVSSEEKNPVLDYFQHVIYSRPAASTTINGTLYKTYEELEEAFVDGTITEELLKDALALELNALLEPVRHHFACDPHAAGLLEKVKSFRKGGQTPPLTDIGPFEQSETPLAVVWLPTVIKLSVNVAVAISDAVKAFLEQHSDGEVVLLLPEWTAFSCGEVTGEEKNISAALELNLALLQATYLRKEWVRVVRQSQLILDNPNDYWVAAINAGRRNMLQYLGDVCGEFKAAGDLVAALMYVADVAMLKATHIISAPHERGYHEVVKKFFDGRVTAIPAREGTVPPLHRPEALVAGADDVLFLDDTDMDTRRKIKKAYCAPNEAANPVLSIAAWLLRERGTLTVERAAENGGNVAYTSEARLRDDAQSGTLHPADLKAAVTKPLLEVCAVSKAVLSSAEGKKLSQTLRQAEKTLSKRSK

[10] = biological target: T5, Tyrosyl-tRNA synthetase, putative (Trypanosoma cruzi (strain CL Brener)); assay: Trypanosoma cruzi tyrosyl tRNA synthetase (TcYRS) SOP; assay type: functional; details: 30 µM
[11] = biological target: Chromo domain-containing protein 1 (Saccharomyces cerevisiae (strain ATCC 204508 / S288c) (Baker's yeast)) (UniProt P32657); assay: ScCHD-1 Enzyme Inhibition Assay; assay type: functional; details: 30 µM; also: in the data most compounds retested in dose-response had high values
Chromo domain-containing protein 1 (Saccharomyces cerevisiae (strain ATCC 204508 / S288c) (Baker's yeast)), sequence (P32657 whole entry, the tested form may be a part): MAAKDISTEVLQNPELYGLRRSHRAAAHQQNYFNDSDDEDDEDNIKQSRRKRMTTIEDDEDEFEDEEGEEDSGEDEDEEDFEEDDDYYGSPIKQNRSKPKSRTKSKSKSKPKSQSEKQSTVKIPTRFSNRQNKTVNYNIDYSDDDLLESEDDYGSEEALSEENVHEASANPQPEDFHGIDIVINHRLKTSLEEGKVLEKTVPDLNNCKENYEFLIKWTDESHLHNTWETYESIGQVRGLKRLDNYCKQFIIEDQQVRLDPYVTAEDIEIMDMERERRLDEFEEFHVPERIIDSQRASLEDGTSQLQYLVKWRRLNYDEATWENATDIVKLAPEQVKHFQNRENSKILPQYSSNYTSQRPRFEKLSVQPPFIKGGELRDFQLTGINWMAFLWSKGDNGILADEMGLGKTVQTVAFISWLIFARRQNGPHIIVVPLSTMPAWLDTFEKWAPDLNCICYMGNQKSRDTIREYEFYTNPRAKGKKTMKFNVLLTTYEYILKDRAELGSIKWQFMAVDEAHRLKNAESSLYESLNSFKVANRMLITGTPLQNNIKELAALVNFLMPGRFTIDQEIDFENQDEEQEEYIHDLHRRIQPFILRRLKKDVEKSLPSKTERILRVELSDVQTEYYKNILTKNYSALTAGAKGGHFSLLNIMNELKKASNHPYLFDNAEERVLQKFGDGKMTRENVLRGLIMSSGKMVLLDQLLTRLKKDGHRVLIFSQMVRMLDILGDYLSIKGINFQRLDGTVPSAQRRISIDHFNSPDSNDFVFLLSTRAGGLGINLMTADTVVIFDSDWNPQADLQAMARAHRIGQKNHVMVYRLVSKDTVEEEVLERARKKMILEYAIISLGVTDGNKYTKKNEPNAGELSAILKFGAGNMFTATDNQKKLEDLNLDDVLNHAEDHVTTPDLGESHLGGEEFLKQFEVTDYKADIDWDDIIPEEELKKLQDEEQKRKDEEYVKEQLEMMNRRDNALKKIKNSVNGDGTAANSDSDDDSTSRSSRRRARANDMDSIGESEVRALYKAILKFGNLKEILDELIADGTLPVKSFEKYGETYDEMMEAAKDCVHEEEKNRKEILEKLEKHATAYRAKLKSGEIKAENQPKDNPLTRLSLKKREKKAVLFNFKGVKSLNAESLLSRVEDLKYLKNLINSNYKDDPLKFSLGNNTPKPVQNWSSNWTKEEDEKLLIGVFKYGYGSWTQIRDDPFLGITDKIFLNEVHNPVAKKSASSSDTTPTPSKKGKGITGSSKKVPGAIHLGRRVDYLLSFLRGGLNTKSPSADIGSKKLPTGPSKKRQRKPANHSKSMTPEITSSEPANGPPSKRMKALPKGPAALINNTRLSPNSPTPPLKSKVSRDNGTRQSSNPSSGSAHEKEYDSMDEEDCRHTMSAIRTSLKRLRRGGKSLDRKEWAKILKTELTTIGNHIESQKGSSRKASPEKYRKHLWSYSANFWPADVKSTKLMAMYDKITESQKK

O=C(COc1ccccc1)N1C[C@@H](O)[C@H](N2CCCC2)C1
Percent Effect [1]: 0.635%
Percent Effect [2]: 9.46%
Percent Effect [3]: -7.13%
Percent Effect [4]: 3.56%
Percent Effect [5]: -3.46%
Percent Effect (Trypanosoma cruzi): 3.36%
Percent Effect [6]: -6.26%
Percent Effect [7]: 10.8%
Percent Effect (Homo sapiens): 1.48%
Percent Effect [8]: -14.2%
Percent Effect [9]: -1.07%
Percent Effect [10]: 3.9%
Percent Effect [11]: -22%

CN(Cc1cccnc1)[C@@H]1CN(CC2CC2)[C@@H]2CCCO[C@H]12
Percent Effect [1]: -1.86%
Percent Effect [2]: 2.67%
Percent Effect [3]: 3.49%
Percent Effect [4]: 2.59%
Percent Effect [5]: 2.23%
Percent Effect (Trypanosoma cruzi): -4.05%
Percent Effect [6]: -57.2%
Percent Effect [7]: 3.42%
Percent Effect (Homo sapiens): -1.28%
Percent Effect [8]: -18%
Percent Effect [9]: 2.08%
Percent Effect [10]: 5%
Percent Effect [11]: -8.32%

Fc1cnc(N2CCO[C@H]3CN(CC4CCCC4)C[C@H]32)nc1
Percent Effect [1]: -2.09%
Percent Effect [2]: 21.3%
Percent Effect [3]: -4.57%
Percent Effect [4]: -6.38%
Percent Effect [5]: -0.399%
Percent Effect (Trypanosoma cruzi): 3.48%
Percent Effect [6]: -60%
Percent Effect [7]: 3.93%
Percent Effect (Homo sapiens): -7.5%
Percent Effect [8]: -12.1%
Percent Effect [9]: 3.12%
Percent Effect [10]: 2.5%
Percent Effect [11]: -13.4%

CC(C)N1CCC2(CCN(C(=O)c3cccnc3)CC2)C1
Percent Effect [1]: 1.13%
Percent Effect [2]: 10.8%
Percent Effect [3]: 1.7%
Percent Effect [4]: 4.26%
Percent Effect [5]: -12.5%
Percent Effect (Trypanosoma cruzi): -9.68%
Percent Effect [6]: 8.6%
Percent Effect [7]: 20.9%
Percent Effect (Homo sapiens): -1.74%
Percent Effect [8]: -5.59%
Percent Effect [9]: -24.9%
Percent Effect [10]: 10.3%
Percent Effect [11]: -2.2%

COC[C@@H]1CCC[C@]12CN(Cc1cccc(C)n1)CCO2
Percent Effect [1]: 2.73%
Percent Effect [2]: 4%
Percent Effect [3]: 3.92%
Percent Effect [4]: 0.13%
Percent Effect [5]: -3.4%
Percent Effect (Trypanosoma cruzi): -8.45%
Percent Effect [6]: 0.528%
Percent Effect [7]: 15.3%
Percent Effect (Homo sapiens): 9.81%
Percent Effect [8]: -43.1%
Percent Effect [9]: 2.12%
Percent Effect [10]: 2.56%
Percent Effect [11]: -8.43%
